# In PubChem BioAssay:
# The source made the active and inactive calls. Unless noted, how the calls were made is not given here.
# How the values were obtained:
# [1] = HepG2 liver cancer cell viability effects, profiling panel, resazurin fluorescence, 24 h, PK04 Diversity Set (AID 1172); settings: higher = more signal
# [2] = basal S. cerevisiae growth modulation, no modifier, primary screen, OD600, strain BY4716, 24 h, basal condition (AID 1173); settings: OD600, 24 h, higher = more signal, called active from +8 up or from −8 down
# [3] = MM1S myeloma cell viability, profiling panel, resazurin fluorescence, basal, 24 h, PK04 Diversity Set (AID 1174); settings: higher = more signal, called active from +8 up or from −8 down;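 further: MM1S multiple myeloma cell line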
# [4] = target: Dihydroorotate dehydrogenase (quinone), mitochondrial (Plasmodium falciparum (isolate 3D7)) (UniProt Q08210); assay: PfDHODH enzyme inhibitors, primary screen, biochemical, C-terminal His tag, absorbance 600 nm (AID 1175); settings: DCIP absorbance 600 nm, higher = more signal, called active from +8 up or from −8 down;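 further: recombinant parasite enzyme with a five histidine tag at its C terminus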
# Dihydroorotate dehydrogenase (quinone), mitochondrial (Plasmodium falciparum (isolate 3D7)), sequence (Q08210 whole entry, looked up): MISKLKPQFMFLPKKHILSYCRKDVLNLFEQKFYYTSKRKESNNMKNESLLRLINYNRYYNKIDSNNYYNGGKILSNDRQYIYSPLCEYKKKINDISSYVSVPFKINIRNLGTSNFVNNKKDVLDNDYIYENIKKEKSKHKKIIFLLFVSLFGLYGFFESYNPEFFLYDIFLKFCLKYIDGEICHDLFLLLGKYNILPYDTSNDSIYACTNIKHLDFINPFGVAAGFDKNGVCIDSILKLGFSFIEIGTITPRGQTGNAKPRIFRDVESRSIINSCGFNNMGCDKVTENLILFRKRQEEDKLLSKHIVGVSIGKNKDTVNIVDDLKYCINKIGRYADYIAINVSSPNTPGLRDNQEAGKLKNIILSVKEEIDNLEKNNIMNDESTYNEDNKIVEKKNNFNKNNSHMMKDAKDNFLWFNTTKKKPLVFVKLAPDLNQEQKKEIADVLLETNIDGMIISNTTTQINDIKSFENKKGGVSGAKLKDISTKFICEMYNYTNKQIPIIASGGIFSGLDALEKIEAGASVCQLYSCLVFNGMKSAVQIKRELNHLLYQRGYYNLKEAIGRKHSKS
# [5] = P. aeruginosa biofilm formation inhibitors, primary screen, strain PAO1, LB-PBS medium, absorbance 600 nm (AID 1176); settings: P. aeruginosa PAO1 growth/biofilm, A600, 12 h; higher = more signal
# [6] = S. cerevisiae RM11-1a growth modifiers, primary screen, strain RM11-1a, OD600, basal, 24 h (AID 1177); settings: OD600, 24 h, higher = more signal, called active from +8 up or from −8 down;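 further: cultures grown under basal conditions with no added stressor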
# [7] = E. coli acrAB mutant growth effects, primary screen, E. coli filamentation inducers, strain DRC39, OD650, 24 h (AID 1178); settings: higher = more signal, called active from +8 up or from −8 down;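 further: growth measured as culture turbidity by optical density at 650 nm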
# [8] = E. coli acrAB mutant growth effects, primary screen, E. coli filamentation inducers, strain DRC39, OD650, 48 h (AID 1179);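 further: screen aims at cell division blockers that make cells filament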; settings: E. coli DRC39 delta-acrAB growth, higher = more signal, called active from +8 up or from −8 down
# [9] = RPMI8226 myeloma cell viability, profiling panel, resazurin fluorescence, basal, 24 h, PK04 Diversity Set (AID 1180); settings: higher = more signal;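 further: RPMI8826 multiple myeloma cell line at 5000 cells per well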
# [10] = target: E3 ubiquitin-protein ligase XIAP (Homo sapiens) (UniProt P98170); assay: XIAP binders, primary screen, biophysical, small-molecule microarray, fluorescence 635 nm (AID 1181); settings: small-molecule microarray binding, higher = more signal;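 further: score merges 667 nm emission and signal to noise over triplicate slides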
# E3 ubiquitin-protein ligase XIAP (Homo sapiens), sequence (P98170 whole entry, looked up): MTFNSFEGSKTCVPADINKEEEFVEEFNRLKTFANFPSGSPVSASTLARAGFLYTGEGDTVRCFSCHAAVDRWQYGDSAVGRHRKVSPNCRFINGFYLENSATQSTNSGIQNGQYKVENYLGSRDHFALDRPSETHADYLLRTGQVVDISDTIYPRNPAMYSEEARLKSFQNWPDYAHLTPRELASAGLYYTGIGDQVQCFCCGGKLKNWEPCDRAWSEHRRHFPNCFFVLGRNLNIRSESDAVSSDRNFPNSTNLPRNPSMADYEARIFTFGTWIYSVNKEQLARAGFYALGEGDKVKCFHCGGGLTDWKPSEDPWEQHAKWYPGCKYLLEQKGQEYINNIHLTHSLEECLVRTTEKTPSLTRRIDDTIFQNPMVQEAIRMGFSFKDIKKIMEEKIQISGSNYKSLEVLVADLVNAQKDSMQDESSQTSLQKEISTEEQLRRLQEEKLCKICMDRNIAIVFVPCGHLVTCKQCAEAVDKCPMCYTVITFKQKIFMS
# [11] = system: XIP peptide (Xip251-270) binding; assay: small-molecule binders of XIP peptide, primary screen, biochemical, small-molecule microarray, fluorescence 635/667 nm, 0.1 µg/mL protein (AID 1182); settings: fluorescent protein binding, 635 nm, higher = more signal, called active from +8 up or from −8 down
# XIP peptide (Xip251-270) = assay: small-molecule binders of XIP peptide, primary screen, biochemical, small-molecule microarray, fluorescence 635/667 nm, 0.5 µg/mL protein (AID 1183); settings: small-molecule microarray binding, fluorescence 635 nm; higher = more signal
# [12] = Plasmodium falciparum growth inhibition, primary screen, strain 3D7, DAPI fluorescence, 100 nL (AID 1184);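 further: parasites grown inside human red blood cells in medium with human serum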; settings: P. falciparum 3D7 growth, 3 d, higher = more signal
# [13] = target: Homeobox protein Hox-A13 (Mus musculus) (UniProt Q62424); assay: inhibitors of HoxA13-DNA binding, primary screen, biochemical, fluorescence polarization, labeled oligonucleotide (AID 1185); settings: 15 min, higher = more signal, called active from +8 up or from −8 down
# Homeobox protein Hox-A13 (Mus musculus), sequence (Q62424 whole entry, looked up): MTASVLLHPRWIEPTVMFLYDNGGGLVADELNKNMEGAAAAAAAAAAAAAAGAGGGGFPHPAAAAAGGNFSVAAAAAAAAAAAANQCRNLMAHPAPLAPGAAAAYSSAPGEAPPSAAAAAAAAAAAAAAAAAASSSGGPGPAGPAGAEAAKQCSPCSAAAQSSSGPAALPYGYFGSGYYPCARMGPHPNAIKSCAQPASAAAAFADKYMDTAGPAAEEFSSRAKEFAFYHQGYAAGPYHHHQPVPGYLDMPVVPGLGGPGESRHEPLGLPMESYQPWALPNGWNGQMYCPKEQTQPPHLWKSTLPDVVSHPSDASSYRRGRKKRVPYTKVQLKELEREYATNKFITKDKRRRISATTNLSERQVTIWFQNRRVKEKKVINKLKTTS
# [14] = inhibitors of hydroxyurea-induced Chk1 phosphorylation, primary screen, imaging, HeLa, phospho-Chk1 antibody, percent positive cells (AID 1186); settings: hydroxyurea-induced phospho-Chk1 immunofluorescence imaging, higher = more signal
# [15] = inhibitors of hydroxyurea-induced Chk1 phosphorylation, primary screen, imaging, HeLa, phospho-Chk1 nuclear intensity (AID 1187); settings: hydroxyurea-induced phospho-Chk1 immunofluorescence imaging, higher = more signal
Compound,z-score [1],z-score [2],z-score [3],composite z-score [4],z-score [5],z-score [6],z-score [7],z-score [8],z-score [9],composite z-score [10],composite z-score [11],composite z-score (XIP peptide (Xip251-270)),z-score [12],z-score [13],z-score [14],z-score [15]
CN1C(=O)C2C=CC(C(O)C3=C[C@H]4C[C@@H](C3)C4(C)C)N(Nc3ccccc3)C2C1=O (some centres not stated),-0.3,0.0844 (inactive),-0.419 (inactive),-0.0435 (inactive),2.14 (inactive),0.602 (inactive),-0.328 (inactive),-0.369 (inactive),-0.52,-0.174,0.654 (inactive),0.151,0.821,-3.75 (inactive),-0.556 (inactive),-0.864 (inactive)
CCOC(=O)C=Cc1cc([N+](=O)[O-])ccc1O,-0.495,-4.86 (inactive),-0.912 (inactive),-4.74 (inactive),-0.501 (inactive),0.11 (inactive),-0.238 (inactive),-1.13 (inactive),-0.688,0.193,-0.0238 (inactive),-0.466,-1.14,0.98 (inactive),-0.818 (inactive),-1.46 (inactive)
COC(=O)c1c(CC[C@@H](CO)NC(=O)N2CCC[C@H]2Cn2cc(-c3ccccn3)nn2)oc(C(C)=O)c1C(=O)OC,0.422,-0.835 (inactive),0.608 (inactive),-0.492 (inactive),-0.252 (inactive),-1.19 (inactive),1.28 (inactive),0.835 (inactive),0.426,-0.0351,1.82 (inactive),0.667,-1.04,-2.59 (inactive),-0.828 (inactive),-0.692 (inactive)
O=C1c2ccccc2[C@@]2(Cc3ccccc3N(CC(F)(F)F)C2=O)[C@H](c2ccc(CO)cc2)N1Cc1ccccc1Cl,0.0685,0.386 (inactive),0.192 (inactive),-22.2 (active),0.848 (inactive),-0.399 (inactive),0.424 (inactive),-0.411 (inactive),0.638,0.176,0.0764 (inactive),0.182,-0.699,0.0876 (inactive),-0.19 (inactive),-0.245 (inactive)
COCCOC(=O)N1C(=O)[C@@]2(c3cc(C#CCCO)ccc31)[C@H](c1ccc(OCCO)cc1)N1[C@H](c3ccccc3)[C@H](c3ccccc3)OC(=O)[C@H]1[C@@H]2C(=O)N1CCN(c2ncccn2)CC1,0.235,1.37 (inactive),0.327 (inactive),-0.547 (inactive),1.27 (inactive),1.24 (inactive),-0.448 (inactive),-0.327 (inactive),0.52,-0.212,-0.112 (inactive),0.676,-1.98,0.671 (inactive),0.159 (inactive),-0.0774 (inactive)
C=CC[C@@]1(C(=O)N(C)C)N=C(c2ccc(OCCCO)cc2)O[C@@H]1c1ccccc1N=[N+]=[N-],-0.614,0.093 (inactive),-2.82 (inactive),-0.007 (inactive),0.314 (inactive),0.274 (inactive),-0.112 (inactive),0.0912 (inactive),-1.71,0.0794,0.158 (inactive),0.888,-2.09,-3.42 (inactive),0.0664 (inactive),0.157 (inactive)
C=CCC(OC(C)=O)[C@@H]1[C@@H](N(Cc2cccc3ccccc23)C(=O)c2ccc(-c3ccccc3)cc2)c2cc(OCCCO)ccc2N1C(=O)Cc1ccc(OC)cc1 (some centres not stated),1.07,-0.912 (inactive),1.6 (inactive),-0.606 (inactive),-0.513 (inactive),-1.2 (inactive),0.738 (inactive),0.718 (inactive),1.45,-0.0076,-0.162 (inactive),0.637,-1.17,-1.15 (inactive),-0.302 (inactive),-0.0837 (inactive)
O=C(C1N=C(c2ccc(OCCCO)cc2)N(c2ccccc2)O1)N1CCOCC1 (configuration not stated),0.55,-1.3 (inactive),0.466 (inactive),-1.09 (inactive),-0.91 (inactive),-1 (inactive),1.42 (inactive),1.92 (inactive),2.12,-0.163,0.254 (inactive),0.206,-0.277,-2.88 (inactive),-0.554 (inactive),-0.262 (inactive)
CCOC1=C2C(CN(S(=O)(=O)c3ccc(C)cc3)C2c2ccc(C)cc2)C2C(=O)N(c3ccccc3)C(=O)C2C1 (configuration not stated),-0.635,0.941 (inactive),-0.193 (inactive),-1.12 (inactive),-0.2 (inactive),0.413 (inactive),-0.392 (inactive),0.758 (inactive),0.366,-0.0773,-0.0729 (inactive),0.457,0.694,-1.82 (inactive),0.218 (inactive),0.402 (inactive)
[N-]=[N+]=Nc1ccccc1[C@H]1OC(c2ccc(OCCCO)cc2)=N[C@@]1(Cc1ccccc1)C(=O)O,0.615,-0.967 (inactive),-0.149 (inactive),1.12 (inactive),0.631 (inactive),0.222 (inactive),0.451 (inactive),0.534 (inactive),-0.434,0.0735,0.387 (inactive),0.686,-1.23,-5.18 (inactive),-0.48 (inactive),-0.822 (inactive)
C=CCC(OC(C)=O)[C@@H]1[C@@H](N(Cc2ccc(-c3ccccc3)cc2)C(=O)Cc2ccc(F)cc2)c2cc(OCCCO)ccc2N1C(=O)c1ccc(-c2ccccc2)cc1 (some centres not stated),1.27,-1.65 (inactive),1.4 (inactive),-1.46 (inactive),-0.124 (inactive),-1.34 (inactive),0.904 (inactive),1.6 (inactive),1.48,-0.296,-0.142 (inactive),0.166,-1.9,-0.778 (inactive),-0.517 (inactive),-0.285 (inactive)
COc1ccc(C(=O)Nc2ccc(CN3C(=O)[C@@]4(O[C@@H](CCn5cc([C@H](O)c6ccccc6)nn5)[C@H]([Si](C)(C)c5ccc(OC)cc5)[C@H]4C)c4ccccc43)cc2)cc1,-1.44,-0.91 (inactive),-3.18 (inactive),-0.441 (inactive),1.04 (inactive),1.57 (inactive),0.245 (inactive),0.195 (inactive),-3.11,-0.16,0.0679 (inactive),0.216,-2.3,0.568 (inactive),-0.0665 (inactive),-0.348 (inactive)
COc1ccc(C(=O)Nc2cccc(CN3C(=O)[C@]4(O[C@H](CCO)[C@@H]([Si](C)(C)c5ccc(OC)cc5)[C@@H]4C)c4ccccc43)c2)cc1,-6.28,-3.7 (inactive),-9.11 (active),0.255 (inactive),1.01 (inactive),4.05 (inactive),0.127 (inactive),-0.903 (inactive),-6.27,0.0847,-0.0488 (inactive),0.639,-2.85,-2.45 (inactive),-0.204 (inactive),-0.881 (inactive)
COC(=O)[C@@]1(Cc2ccc(F)cc2)[C@H]2c3cc(C(=O)N(C)C)n(Cc4nc5ccccc5[nH]4)c3C[C@H]2CN1C(=O)c1ccccc1,0.455,0.681 (inactive),-0.534 (inactive),0.0187 (inactive),0.315 (inactive),0.22 (inactive),-0.0051 (inactive),0.12 (inactive),-0.187,0.338,0.642 (inactive),0.817,-0.593,-3.68 (inactive),-0.11 (inactive),-0.0626 (inactive)
COc1ccc(CCNC(=O)[C@@H]2c3ccccc3C(=O)N(C3Cc4ccccc4C3)[C@H]2c2ccc(CO)cc2)cc1,0.763,0.594 (inactive),-0.642 (inactive),0.441 (inactive),0.292 (inactive),0.205 (inactive),-0.195 (inactive),0.121 (inactive),-0.303,0.126,1.14 (inactive),0.219,-0.268,-3.47 (inactive),-0.222 (inactive),-0.28 (inactive)
[N-]=[N+]=Nc1ccccc1C[C@]1(C(=O)NCC(O)CO)N=C(c2ccc(OCCCO)cc2)O[C@H]1c1ccccc1N=[N+]=[N-] (some centres not stated),-1.01,-1.14 (inactive),-2.08 (inactive),0.139 (inactive),-0.428 (inactive),1.52 (inactive),-0.0211 (inactive),0.622 (inactive),-1.99,0.0968,0.0936 (inactive),-0.316,-2.44,-5.33 (inactive),-0.467 (inactive),-0.312 (inactive)
COC(=O)c1c(CC[C@@H](CO)NC(=O)N[C@H](Cn2cc(Cc3ccccc3)nn2)C(C)C)oc(C(C)=O)c1C(=O)OC,-0.61,-1.64 (inactive),-0.0537 (inactive),-3.09 (inactive),0.656 (inactive),-0.705 (inactive),1.58 (inactive),0.582 (inactive),-0.193,-0.121,0.369 (inactive),-0.0446,-1.99,-0.701 (inactive),1.02 (inactive),1.38 (inactive)
